We go through 39 compounds from PubChem BioAssay (NCI).

“And” between values parts separate entries of the source, which are not always exact repeats. Identical values can stand only once. This is part of a sample that, as a whole, favours compounds with a hit. Of some 79,000 tested, about 15% had one in any assay. The source made the active and inactive calls. Cut-off read from the data, not from the text of the source: active = growth inhibition above about 70%; inactive = the rest.

A short description of the first experiment: NCI Yeast Anticancer Drug Screen. Data for the mec2-1 strain (AID 157). Conditions: S. cerevisiae mec2-1 strain, at 33.0 µM, hits give high values. The essentials:
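Yeast mec2-1 mutant treated with compound. Readout: growth inhibition vs vehicle controls.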
Consider `CS(=O)(=O)SCc1ccc([N+](=O)[O-])cc1`, for which the growth inhibition is 99% (active).
As for `Cc1csc(=S)n1OC(=O)NC1CCCCC1`, the growth inhibition was 93% (active).
Still for that read-out and setting: the same measure for `CCOc1ccc(NC(=O)C2=C(C)NC(C)=C(C(=O)Nc3ccc(OCC)cc3)C2c2cccc([N+](=O)[O-])c2)cc1`: 36% (inactive); for `CC(C)(C)N=C(NO)c1ccccc1`: 12% (inactive); for `CCCCC/C(=C(\C#N)C(=O)OCC)c1ccccc1`: 0% (inactive).
Still for that read-out and setting: then `O=C(NCCCl)Sc1ccc(Cl)cc1`, with 13% (inactive); and `O=C1Nc2ccc(Br)cc2C1=Nc1ccc2c(c1)OCO2`, with -58% (inactive); and `CCC(C)OC(=O)Nc1ccc(C)c(NC(=O)OC(C)CC)c1` (stereo not drawn), with 2% (inactive).
The same measure, in the same setting: then `O=C(O)c1cc2ccc(Cl)cc2c(O)c1C1=CCCCC1`, with 40% (inactive); and `CN(C)Cc1cc(N=Nc2ccc(Cl)cc2)ccc1OC(=O)c1ccccc1`, with 3% (inactive).
On to `CN1CCN(C(=O)/C=C/C(=O)c2ccccc2)CC1`, for which the growth inhibition was 67% (inactive).
Same read-out and setting: then `CCCC/C=C/C(C)(C(=O)OCC)C(=O)OCC`, with 5% (inactive); and `Cc1nc(-c2cc3cc([N+](=O)[O-])ccc3oc2=O)cs1`, with 16% (inactive).
The same measure, in the same setting: the same measure for `Cc1nc2ccccc2nc1NNc1ccccc1`: 11% (inactive).
As to `CN(C)[C@@H]1C(=O)C(C(N)=O)=C(O)[C@@]2(O)C(=O)C3=C(O)c4c(O)cccc4C[C@H]3C[C@@H]12`, the growth inhibition is 97% (active).
The same measure, in the same setting: the same measure for `COc1ccc(NC(=O)CC2SC(=Nc3ccccc3C)NC2=O)c([N+](=O)[O-])c1` (stereo not drawn): 15% (inactive); for `COc1cc(O)c2c(c1O)C(=O)c1cc(C)ncc1C2=O`: 9% (inactive); for `CSc1nnc(SC)nn1`: 77% (active).
Consider `COc1cc(/C=C2\CCC/C(=C\c3ccc(O)c(OC)c3)C2=O)ccc1O`, for which the growth inhibition is 0% (inactive).
As for `CN(C)CCNC(=O)c1cccc2cc([N+](=O)[O-])ccc12`, the growth inhibition is 70% (active).
Still for that read-out and setting: then `CCC(C)(C)c1ccc(Oc2cccc(C(=O)O)c2)cc1`, with 70% (active).
On the same count and under the same terms, the same measure for `CCCCCCSc1ncnc2[nH]ncc12`: 0% (inactive); for `CC(=O)Nc1ccc(/C=C/[N+](=O)[O-])cc1`: 3% (inactive).
The same measure, in the same setting: then `CCOC(=O)c1[nH]n(-c2ccccc2)c(=O)c1C=NC(=S)C(N)=S`, with 96% (active); and `CCCC(O)C1CC(C(C)C)CCC1C` (stereo not drawn), with 9% (inactive); and `O=[n+]1c2ccccc2n([O-])c2cc(Br)ccc21`, with 99% (active).
Take `CN(C)CCNC(=O)c1cccc2c1Oc1c(cccc1[N+](=O)[O-])O2`: the growth inhibition was -9% (inactive).
For the compound `Nc1ncc(-c2ccc(Br)cc2)s1`, the growth inhibition is 92% (active).
For the compound `Cc1cc2cc3cc(C)c(N)cc3nc2cc1N`, the growth inhibition was 82% (active).
Regarding `CC12C(=O)OC(=O)C(c3ccccc31)c1ccccc12`, the growth inhibition was -5% (inactive).
The same measure, in the same setting: then `c1ccc2c(OCC3CO3)cccc2c1` (stereo not drawn), with 32% (inactive).
On the same count and under the same terms, the same measure for `CCOC(=N)c1ccc(O)c(OC)c1`: 3% (inactive).
Same read-out and setting: then `Nc1cc(N)c(N=Nc2cccc3c(S(=O)(=O)O)cccc23)cc1N=Nc1cc([N+](=O)[O-])ccc1O`, with -17% (inactive); and `COC(=O)Oc1cc(Cl)c(Cl)cc1Cl`, with 5% (inactive); and `O=C(O)C1CC(c2ccccc2)=NN1c1ccccc1` (stereo not drawn), with -43% (inactive).
`COc1cc([C@@H]2c3cc4c(cc3[C@@H](Nc3ccc(NC(=O)c5cc([N+](=O)[O-])cn5C)cc3)[C@H]3COC(=O)[C@H]23)OCO4)cc(OC)c1O`: the growth inhibition is 66% (inactive).
On the same count and under the same terms, the same measure for `O=C(O)c1ccccc1/C=N/N=C1c2ccccc2-c2ccccc21`: 0% (inactive); for `O=C1CC(=O)c2ccccc21`: 10% (inactive).
Still for that read-out and setting: the same measure for `Nc1ncnc2c1ncn2C1OC(CO)CC1O` (stereo not drawn): 72% (active).

Staying with this experiment, now noted: S. cerevisiae mec2-1 strain, at 50.0 µM (retest, dose inferred, filed as 5.0), hits give high values.
As for `CS(=O)(=O)SCc1ccc([N+](=O)[O-])cc1`, the growth inhibition was 96% (active).
In the case of `Cc1csc(=S)n1OC(=O)NC1CCCCC1`, the growth inhibition was 99% (active).
The same measure, in the same setting: then `CCOc1ccc(NC(=O)C2=C(C)NC(C)=C(C(=O)Nc3ccc(OCC)cc3)C2c2cccc([N+](=O)[O-])c2)cc1`, with 96% (active); and `CC(C)(C)N=C(NO)c1ccccc1`, with 2% (inactive); and `CCCCC/C(=C(\C#N)C(=O)OCC)c1ccccc1`, with -4% (inactive).
Same read-out and setting: the same measure for `O=C(NCCCl)Sc1ccc(Cl)cc1`: 82% (active).
Still for that read-out and setting: the same measure for `O=C1Nc2ccc(Br)cc2C1=Nc1ccc2c(c1)OCO2`: 56% (inactive); for `CCC(C)OC(=O)Nc1ccc(C)c(NC(=O)OC(C)CC)c1` (stereo not drawn): 18% (inactive).
Consider `O=C(O)c1cc2ccc(Cl)cc2c(O)c1C1=CCCCC1`, for which the growth inhibition was 58% (inactive).
The same measure, in the same setting: the same measure for `CN(C)Cc1cc(N=Nc2ccc(Cl)cc2)ccc1OC(=O)c1ccccc1`: 47% (inactive).
As for `CN1CCN(C(=O)/C=C/C(=O)c2ccccc2)CC1`, the growth inhibition was -3% (inactive).
The same measure, in the same setting: the same measure for `CCCC/C=C/C(C)(C(=O)OCC)C(=O)OCC`: 16% (inactive); for `Cc1nc(-c2cc3cc([N+](=O)[O-])ccc3oc2=O)cs1`: 100% (active).
For the compound `Cc1nc2ccccc2nc1NNc1ccccc1`, the growth inhibition was 39% (inactive).
The same measure, in the same setting: the same measure for `CN(C)[C@@H]1C(=O)C(C(N)=O)=C(O)[C@@]2(O)C(=O)C3=C(O)c4c(O)cccc4C[C@H]3C[C@@H]12`: 99% (active).
Regarding `COc1ccc(NC(=O)CC2SC(=Nc3ccccc3C)NC2=O)c([N+](=O)[O-])c1` (stereo not drawn), the growth inhibition was 66% (inactive).
Still for that read-out and setting: the same measure for `COc1cc(O)c2c(c1O)C(=O)c1cc(C)ncc1C2=O`: 44% (inactive); for `CSc1nnc(SC)nn1`: 97% (active); for `COc1cc(/C=C2\CCC/C(=C\c3ccc(O)c(OC)c3)C2=O)ccc1O`: 15% (inactive).
For the compound `CN(C)CCNC(=O)c1cccc2cc([N+](=O)[O-])ccc12`, the growth inhibition is 72% (active).
For the compound `CCC(C)(C)c1ccc(Oc2cccc(C(=O)O)c2)cc1`, the growth inhibition was 48% (inactive).
On the same count and under the same terms, the same measure for `CCCCCCSc1ncnc2[nH]ncc12`: 6% (inactive); for `CC(=O)Nc1ccc(/C=C/[N+](=O)[O-])cc1`: 33% (inactive).
Still for that read-out and setting: then `CCOC(=O)c1[nH]n(-c2ccccc2)c(=O)c1C=NC(=S)C(N)=S`, with 88% (active).
Same read-out and setting: then `CCCC(O)C1CC(C(C)C)CCC1C` (stereo not drawn), with 52% (inactive); and `O=[n+]1c2ccccc2n([O-])c2cc(Br)ccc21`, with 99% (active).
Consider `CN(C)CCNC(=O)c1cccc2c1Oc1c(cccc1[N+](=O)[O-])O2`, for which the growth inhibition is 16% (inactive).
Same read-out and setting: the same measure for `Nc1ncc(-c2ccc(Br)cc2)s1`: 55% (inactive); for `Cc1cc2cc3cc(C)c(N)cc3nc2cc1N`: 98% (active); for `CC12C(=O)OC(=O)C(c3ccccc31)c1ccccc12`: 28% (inactive).
On the same count and under the same terms, the same measure for `c1ccc2c(OCC3CO3)cccc2c1` (stereo not drawn): 75% (active); for `CCOC(=N)c1ccc(O)c(OC)c1`: -3% (inactive).
The same measure, in the same setting: the same measure for `Nc1cc(N)c(N=Nc2cccc3c(S(=O)(=O)O)cccc23)cc1N=Nc1cc([N+](=O)[O-])ccc1O`: 69% (inactive).
As to `COC(=O)Oc1cc(Cl)c(Cl)cc1Cl`, the growth inhibition was 23% (inactive).
In the case of `O=C(O)C1CC(c2ccccc2)=NN1c1ccccc1` (stereo not drawn), the growth inhibition was 84% (active).
The same measure, in the same setting: the same measure for `COc1cc([C@@H]2c3cc4c(cc3[C@@H](Nc3ccc(NC(=O)c5cc([N+](=O)[O-])cn5C)cc3)[C@H]3COC(=O)[C@H]23)OCO4)cc(OC)c1O`: 79% (active) and 96% (active); for `O=C(O)c1ccccc1/C=N/N=C1c2ccccc2-c2ccccc21`: 15% (inactive).
The same measure, in the same setting: then `O=C1CC(=O)c2ccccc21`, with 53% (inactive).
On the same count and under the same terms, then `Nc1ncnc2c1ncn2C1OC(CO)CC1O` (stereo not drawn), with 92% (active) and 91% (active).
